An excerpt weighted towards active compounds, which were near 7.8% of everything screened.
HCV inh – qHTS Assay for Inhibitors of Hepatitis C Virus (HCV); actives 3.4% (n = 340,000); Huh7.5.1 HCVcc-Cre infection, luciferase reporter, 44 h; Potency, µM (top dose mostly 41.8 µM), for inactives: at the top dose activity change, negative = inhibition, actives largely listed as inhibitors; active = well fitted inhibition curve with a large enough effect; inconclusive = small, poorly fitted or top-dose-only effect, or another doubt; inactive = no such curve, though single readings can be large or run the other way; note: potency is the fitted concentration of half-maximal effect
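Reporter virus HCVcc-Cre (~0.5 moi) infects cells exposed to compound; seeding density 1,000 cells/well with 4 h settling beforehand. Luminescence, 15 sec read, taken 44 h post-infection following a 15 min RT substrate incubation.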
Vaccinia mCherry – qHTS for Stage-Specific Inhibitors of Vaccinia Orthopoxvirus: mCherry Reporter Primary qHTS; Vaccinia virus mCherry reporter infection, fluorescence; Potency, µM (highest dose often 36.5 µM), inactives show top-dose activity change, negative = inhibition, actives largely listed as inhibitors; actives 0.63% (n = 310,000); AID 720579, 2013; calls by dose curve; tested in A549 cells; note: potency is the fitted concentration of half-maximal effect; nearly all actives have a fitted effect of over 35% in size
LASV entry inh – qHTS for Inhibitors of binding or entry into cells for Lassa Virus. Lassa virus pseudotype entry inhibition, cell reporter. Potency, µM (highest dose often 37.9 µM), inactives show at the highest dose activity change, negative = inhibition, hits mostly inhibitors. AID 540256, 2011. actives 1.2% (n = 300,000); calls by dose curve; tested in HEK293 cells; note: potency is the fitted concentration of half-maximal effect; nearly all actives have a fitted effect of over 50% in size
HCMV antiviral – qHTS Assay for inhibitors of the human cytomegalovirus (HCMV); HFF cells, HCMV-luciferase reporter, 72 h; stronger effect = lower value; activity change, negative = inhibition, % at 57.5 µM; actives 4.5% (n = 410,000); in the data active = activity change below about -60%; inconclusive = no clear call, values can overlap the other calls; inactive = above about -39%
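After 16 h attachment at 37C, HFF cells received test compound and HCMV-luciferase (1 PFU/cell); reporter luminescence read 72 h later, data normalized against buffer-only and known inhibitor Salinomycin.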
MARV entry inh – qHTS for inhibitors of binding or entry into cells for Marburg Virus | Marburg virus pseudotyped entry inhibition, cell reporter | Potency, µM (series often up to 37.8 µM), without a hit: at the top dose activity change, negative = inhibition, hits mostly inhibitors | actives 1.8% (n = 300,000) | AID 540276, 2011; calls by dose curve; tested in HEK293 cells; note: potency is the fitted concentration of half-maximal effect
VACV Venus inh – qHTS for Stage-Specific Inhibitors of Vaccinia Orthopoxvirus: Venus Reporter Primary qHTS; Vaccinia virus Venus reporter expression, fluorescence; Potency, µM (titrated, usually from 36.5 µM), for inactives: top-dose activity change, negative = inhibition, most hits filed as inhibitors; actives 0.46% (n = 330,000); AID 720580, 2013; calls by dose curve; tested in A549 cells; note: potency is the fitted concentration of half-maximal effect; nearly all actives have a fitted effect of over 30% in size
* = called active by the depositor; i = inactive; ? = inconclusive; . = not tested or not shown; ! = a repeat was not active; [ ] = dose if it differs, or a comment. % is set by controls: 0 for no effect and ±100 for the full control effect.

SMILES	HCV inh	Vaccinia mCherry	LASV entry inh	HCMV antiviral	MARV entry inh	VACV Venus inh
CCOC(=O)c1cc(OC(=O)c2cc(OC)cc(OC)c2)n(-c2ccccc2)n1	.	3%	3%[46.1 µM]	-12	17%[46.1 µM]	-2%
Cc1cc(C)cc([C@H]2C[C@]34CN(Cc5ccccc5)[S+](=O)([O-])[C@@H]3C[C@@H]2O4)c1	.	.	5%[46.1 µM]	.	.	.
COC(=O)[C@@H]1[C@@H](CO)[C@@H]2Cn3c(ccc(Br)c3=O)[C@@H]2N1C(=O)CN(C)C	.	.	.	-2	.	.
CCN(CC)C(=O)CSc1nc2c(sc(=S)n2-c2ccccc2)c(=O)n1-c1ccc(OC)cc1OC	?	.	.	-69*	.	.
CCc1ccccc1Nc1cc(C(=O)NC2CCC(C)CC2)c2ccccc2n1 (stereo not given)	.	-20%	?	-82*	1%[46.1 µM]	-19%
COc1ccc(CCC(=O)N/N=C(\C)c2ccc3c(c2)OCO3)cc1	-21%	i	0.35µM*	32	13%	-9%
Cc1ccc2c(/C=C/c3ccc(N(C)C)cc3)ccnc2c1C	.	-7%	.	.	.	-1%
CCCCn1c(NCc2ccccc2NS(=O)(=O)c2ccc(C)cc2)nc2ccccc21	?	.	?	-23	11µM*	?
Cc1ccc(C(O)C(=O)c2ccco2)cc1 (stereo not given)	-13%	i	.	21	.	-8%
O=NNc1nc2ccccc2n1Cc1ccccc1	?	.	.	-80*	.	.
Cc1c(CCOC(=O)C23CC4CC(CC(C4)C2)C3)sc[n+]1CC#N	-17%	-5%	?	-99*	?	-15%
CCOC(=O)N1CCN(C(=O)COC(=O)c2ccc(N(C)C)cc2)CC1	-9%	-7%	2.5µM*	-26	22%	0%
CCOc1ccc(-c2cc(C(=O)NCCCn3ccnc3)c3ccccc3n2)cc1	-19%	.	.	-10	.	.
Cc1cc(N2CCOCC2)n2nc(C)c(-c3ccc(Cl)cc3)c2n1	11%	.	.	?	.	.
CCOCC(=O)NC1CCc2cc(OC)c(OC)c(OC)c2-c2ccc(SC)c(=O)cc21 (stereo not given)	-22%	-23%	?	-66*	-17%	?
COC(=O)[C@@]1(C=C2c3ccc(F)cc3[C@@H](OC)[C@@H]2C)[C@@H]2Oc3ccccc3[C@@H]21	.	.	.	.	-17%[14.2 µM]	.
CC(=O)Nc1ccc(NC(=O)CSc2nc3ccccc3nc2N2CCC(C)CC2)cc1	-7%	-30%	?	-7	1%[46.1 µM]	-14%
O=C1/C(=C/c2ccc([N+](=O)[O-])cc2)Oc2cc(O)ccc21	-26%	-19%	?	-89*	?	-9%
N=c1sccn1CC(=O)Nc1cccc(S(=O)(=O)N2CCCCCC2)c1	10µM*	.	-11%	-19	?	.
Cc1ccccc1Nc1c(-c2ccsc2)nc2c(C)cccn12	.	-2%	4%[46.1 µM]	-84*	6%[46.1 µM]	-12%
COc1ccc(CNC(=O)c2c(N)n(CCCN3CCOCC3)c3nc4ccccc4nc23)cc1	?	.	23µM*	-26	16µM*	.
CCCN1C/C(=C/c2cccc([N+](=O)[O-])c2)C(=O)/C(=C/c2cccc([N+](=O)[O-])c2)C1	?	-4%	2µM*	-105*	?	-14%
Cn1c(-c2cccc(OCc3ccccc3)c2)nc2c1c(=O)[nH]c(=O)n2Cc1ccccc1	3%	-16%	?	-15	-8%	-3%
COc1ccc(S(=O)(=O)c2c(C)c(NS(=O)(=O)c3ccccc3)cc(C)c2O)cc1	4%	-7%	12%	-63*!	-5%[46.1 µM]	-16%
Cc1ccc(C(=O)/C=C/Nc2cccc(O)c2)cc1	-7%	-16%	?	77	?	-10%
SMILES	HCV inh	Vaccinia mCherry	LASV entry inh	HCMV antiviral	MARV entry inh	VACV Venus inh
Cc1cccc2nc(CNC(=O)CN3Cc4ccccc4OC(c4ccccc4F)C3)cn12 (stereo not given)	.	-3%	.	.	.	4%
O=C(Nc1cccc2ncccc12)c1ccc(Br)c([N+](=O)[O-])c1	13µM*	-1%	?	-63*	?	5%
CCOC(=O)Cn1c(=O)n(CC2CCCO2)c2nc(-c3c(F)cccc3Cl)nc(C(N)=O)c21 (stereo not given)	.	0%	-3%[46.1 µM]	11	.	2%
COc1ccc(Nc2oc(/C=C/c3ccc(OC)c(OC)c3)nc2C#N)cc1	.	-8%	1%[46.1 µM]	4	0%[46.1 µM]	-9%
Cc1cccn2c(=O)c(/C=C(\C#N)c3nc4ccccc4n3C)c(Oc3ccc(Br)cc3)nc12	.	-3%	-1%[46.1 µM]	-12	17%[46.1 µM]	6%
Fc1ccc(N2CCN(c3nc(-c4ccco4)cc(C(F)(F)F)n3)CC2)cc1	?	-6%	-43%	-5	-24%	-7%
CCCCCCCn1c2c(c(=N)c3c1CCC3)CCCC2	4.5µM*	?	?	-95*	?	?
Clc1cccc(N/N=C/c2ccc(N3CCOCC3)s2)c1	6%	-9%	4%	-83*	17%	-3%
COc1cc(=O)n2c(c1C(=O)N(C)Cc1nonc1C)CCN(C(=O)c1ccc(C)c(C)c1)CC2	.	-9%	.	.	.	2%
COc1ccc(S(=O)(=O)NCc2nc(-c3ccccc3)no2)cc1	.	-13%	4%[46.1 µM]	-3	-14%[46.1 µM]	-20%
CCn1c2ccccc2c2cc(NC(=O)CCCN3C(=O)CCC3=O)ccc21	3.5µM*	.	-29%	-28	-28%	-27%
Cc1ccc(CNC(=O)Cn2cc(S(=O)(=O)Cc3ccccc3F)c3ccccc32)cc1	.	-11%	14%[46.1 µM]	0	.	-1%
Cc1ccc(CN2CCC(C3(c4ccccn4)NC(=O)N(CC4CCCO4)C3=O)CC2)cc1C (stereo not given)	.	-4%	.	.	.	-17%
O=C(Nc1ccc2nc(N3CCOCC3)sc2c1)c1ccc(F)cc1	?	.	.	-2	.	.
CNC(=O)C1CCC(Cn2c(=O)[nH]c3ccsc3c2=O)CC1 (stereo not given)	.	-11%	3%[46.1 µM]	19	.	-8%
COc1ccc2c(c1)CCc1c(C(=O)Nc3c(C)nn(Cc4ccc(Cl)cc4)c3C)noc1-2	.	-9%[7.34 µM]	-10%[46.1 µM]	-79*	-4%[46.1 µM]	-5%[7.34 µM]
CC(C)CCN(C(=O)Nc1ccc(Cl)c(Cl)c1)C1CCN(C(C)C)CC1	.	-21%	1%[46.1 µM]	-15	.	-20%
COc1cccc(CN2CCCC(c3nc(-c4ccncc4)ncc3-c3ccccc3C)C2)c1O (stereo not given)	.	-12%	.	.	.	5%
COc1ccc(CCC(=O)N2CCN(c3cccc(C)c3C)CC2)cc1	-26%	-12%	.	-80*	20%[46.1 µM]	-11%
COc1ccc2sc(-c3ccc(SC)cc3)c(C#CC(C)(C)O)c2c1	2.8µM*	?	.	42	.	?
CCN(CC)CC(=O)Nc1ccc(Oc2ccc(NC(=O)CN(CC)CC)cc2)cc1	?	-11%	-27%	-40	4µM*	-11%
CCCCc1ccc(NC(=S)Nc2ccc(Cl)c(S(=O)(=O)N(C)C)c2)cc1	?	-11%	?	-63*	?	-22%
